Measurements taken from the supplement of paper PMC11219838.
Unmarked numbers belong to inactive results.

Legend:
Settings in all cases: 60 µM; 5 days; temperature: 20 °C
[1] = system: Meloidogyne hapla J2; assay: proportion of mobile M. hapla J2 relative to DMSO control (fraction of DMSO control); higher = more viable, less nematicidal, active = 0.7 or less
How it was run: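 About 25 M. hapla J2 were added per 96-well well in distilled water, and compound was pinned to 60 µM final (0.6% v/v DMSO). Sealed plates were shaken at 200 rpm for 5 days at 20 °C, then 2 µL 1 M NaOH was added before microscopic mobility scoring. Mobility was divided by the mean of eight DMSO wells on the same plate, and two biological replicates were averaged.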

[2] = system: Ditylenchus dipsaci; assay: proportion of mobile D. dipsaci (mixed stage) relative to DMSO control (fraction of DMSO control); higher = more viable, less nematicidal, active = 0.86 or less; extreme values may be limits of the assay
How it was run: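 D. dipsaci were grown on pea plants in Gamborg B-5 agar and extracted through a filter funnel into water, and about 20 worms were added per 96-well well in distilled water. Compound was pinned to 60 µM final (0.6% v/v DMSO), and sealed plates were shaken at 200 rpm for 5 days at 20 °C. After 2 µL 1 M NaOH was added, mobile worms were scored microscopically. Mobility was expressed relative to DMSO controls and averaged over two biological replicates.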

[3] = system: Caenorhabditis elegans dauer (daf-2(e1370)); assay: proportion of mobile C. elegans dauer larvae relative to DMSO control (fraction of DMSO control); higher = more viable, less nematicidal, active = 0.63 or less; extreme values may be limits of the assay
How it was run: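 Compound was added by pinning to 60 µM final, giving 0.6% v/v DMSO, in 96-well plates containing about 20 C. elegans dauers per well in liquid NGM. These dauers came from synchronized larvae held on MYOB plates with E. coli OP50 for 48 h at 25 °C. Plates were sealed and shaken at 200 rpm at 20 °C for 5 days. Under a dissection microscope, the proportion of mobile worms was scored relative to DMSO wells, and two biological replicates were averaged.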

| SMILES | proportion of mobile M. hapla J2 [1] | proportion of mobile D. dipsaci [2] | proportion of mobile C. elegans dauer larvae [3] |
| --- | --- | --- | --- |
| COc1ccc(-c2nnc(SCC(=O)Nc3cccc(Cl)c3Cl)o2)cc1 | 0.932 | 1 |  |
| CCn1c(SCc2ccc(OC)cc2)nnc1-c1ccco1 | 0.611 (active) | 1 |  |
| Cc1cccc(OC(C)c2nc(-c3cccnc3)no2)c1 (stereo not given) | 0.994 | 1 |  |
| CCOc1ccccc1-c1nnc(SCC(=O)Nc2nccs2)o1 | 0.739 | 1 |  |
| COc1ccc(CC(=O)Nc2ccc(-c3noc(-c4ccc(F)cc4)n3)cc2)cc1 | 0.978 | 1 |  |
| O=C(CSc1nnc(-c2ccc(Cl)cc2Cl)o1)Nc1ccccn1 | 0.838 | 1 |  |
| Cc1ccc(CSc2nnc(-c3ccncc3)o2)cc1 | 0.951 | 0.75 (active) |  |
| Cc1ccc(-c2nnc(SCc3ccc(Br)cc3)o2)cc1 | 0.923 | 1 |  |
| Cc1ccccc1-c1noc(COc2ccccc2)n1 | 0.764 | 1 |  |
| CCN(C(=O)CSc1nnc(-c2ccncc2)o1)c1ccccc1 | 0.965 | 1 |  |
| CCOc1cc(-c2nc(-c3ccccc3OC)no2)cc(OCC)c1OCC | 0.978 | 1 |  |
| Cc1cccc(-c2noc(-c3cccc(Cl)c3)n2)c1 | 1 | 1 |  |
| Brc1ccc(-c2noc(-c3ccco3)n2)cc1 | 1.01 | 0.875 |  |
| Cc1ccccc1-c1nnc(SCc2ccccc2)o1 |  | 1 | 1 |
| COc1ccc(Cl)cc1-c1noc(COc2ccccc2C)n1 | 0.977 | 1 |  |
| COc1ccccc1NC(=O)c1ccccc1-c1nc(-c2ccc(Cl)cc2)no1 | 0.78 | 1 |  |
| CC(C)C(=O)Nc1ccccc1-c1nc(-c2ccncc2)no1 | 0.987 | 1 |  |
| O=C(CSc1nnc(-c2ccccc2)o1)Nc1cccc(Cl)c1 | 1 | 1 |  |
| O=C(CSc1nnc(-c2ccco2)o1)c1ccc(Br)cc1 |  | 1 | 1 |
| CCOc1nc(-c2ccccc2)ccc1-c1noc(-c2cccc(C)c2)n1 | 0.805 | 1 |  |
| Cc1ccc(-c2nnc(SCC(=O)Nc3c(C)cc(C)cc3C)o2)cc1 | 0.979 | 1 |  |
| Ic1ccc(OCc2nc(-c3ccncc3)no2)cc1 | 1.01 | 1 |  |
| COc1ccccc1-c1nnc(SCc2ccc(F)cc2)o1 | 0.329 (active) | 1 |  |

| SMILES | proportion of mobile M. hapla J2 [1] | proportion of mobile D. dipsaci [2] | proportion of mobile C. elegans dauer larvae [3] |
| --- | --- | --- | --- |
| O=C(Nc1ccccc1-c1nc(-c2cccnc2)no1)c1ccccc1Cl | 0.983 | 1 |  |
| COc1ccc(Cl)cc1-c1noc(-c2ccc(Cl)cc2)n1 | 0.906 | 1 |  |
| CCOc1cc(-c2nc(-c3cccnc3)no2)cc(OCC)c1OCC |  | 1 | 1 |
| CCc1ccc(NC(=O)CSc2nnc(-c3ccc(Cl)cc3Cl)o2)cc1 | 0.785 | 1 |  |
| Clc1cc(Br)ccc1OCc1nc(-c2cccnc2)no1 | 1.04 | 1 |  |
| Clc1ccc(-c2nc(-c3ccncc3)no2)c(Cl)c1 | 0.942 | 1 |  |
| Cc1ccc(-c2nnc(SCc3ccccc3Cl)o2)cc1 | 0.964 | 1 |  |
| Cc1ccc(C)c(OCc2nc(-c3cccnc3)no2)c1 |  | 1 | 1 |
| COc1ccc(Cl)cc1-c1noc(-c2ccccc2)n1 | 1.02 | 1 |  |
| Cc1cc(OC(C)c2nc(-c3cccnc3)no2)ccc1Cl (stereo not given) | 0.862 | 1 |  |
| O=C(CSc1nnc(-c2ccccc2Cl)o1)NCc1ccco1 | 0.961 | 1 |  |
| Cc1ccoc1-c1nnc(-c2ccco2)o1 | 0.949 | 0.833 (active) |  |
| COc1nc(-c2ccccc2)ccc1-c1noc(-c2ccccc2C)n1 | 0.909 | 1 |  |
| Cc1cc(C)cc(NC(=O)CSc2nnc(-c3ccccc3)o2)c1 | 1.04 | 1 |  |
| CCN(CC)C(=O)CSc1nnc(-c2cccc(Cl)c2)o1 | 0.922 | 1 |  |
| Cc1ccc(-c2nc(-c3cccnc3)no2)cc1Cl | 1.02 | 1 |  |
| Clc1ccc(OCc2nc(-c3ccncc3)no2)cc1 | 0.749 | 1 |  |
| COc1cccc(-c2noc(COc3ccc4ccccc4c3)n2)c1 | 1.04 | 1 |  |
| N#Cc1ccccc1CSc1nnc(-c2ccccc2)o1 | 0.841 | 1 |  |
| CCCCC(=O)Nc1ccccc1-c1nc(-c2cccnc2)no1 | 1.01 | 1 |  |
| Cn1cc(C(=O)CSc2nnc(-c3cccc(Cl)c3)o2)c2ccccc21 | 0.999 | 1 |  |
| Cc1cc(OCc2nc(-c3cccnc3)no2)c(C)c(C)c1Br | 0.934 | 1 |  |
